Inconclusive results are not listed. A call without a number means that no potency is given here. Calls of active or inactive are those of the source. Calls follow the shape of the dose curve; as a rule, active = well fitted inhibition curve with a large enough effect; inconclusive = small, poorly fitted or top-dose-only effect; inactive = no such curve, though single readings can be large or run the other way.

These results are taken from PubChem BioAssay (NCATS).
Potency is read from the fitted curve at half-maximal effect.

The assay in a line: qHTS for Inhibitors of ATXN expression: Validation (AID 588378). Also: nearly all actives have a fitted effect of over 75% in size. Conditions: cell-based ATXN2 expression reporter assay, luminescence; series mostly up to 57.1 µM. The essentials: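 Cells: HEK293-ATXN2-FFLuc, phenol-red free DMEM, 2 h attachment. Compound pin-transfer, 24 h, 37 degrees C, 5% CO2. CellTiter-Fluor 30 min, Ex405/Em525; Bright-Glo 5 min, luminescence 2 s exposure.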
Background: qHTS replaces the single test concentration by a dilution series.
On to `CC[N+](CC)(CC)CCOc1cccc(OCC[N+](CC)(CC)CC)c1OCC[N+](CC)(CC)CC`, for which the Potency result is “inactive”. In the case of `CC(C)NCC(O)COc1ccc(CCOCC2CC2)cc1` (configuration not stated) it was “inactive”; in that of `CN(C)c1nc(N(C)C)nc(N(C)C)n1`, “inactive”. For `COc1nc(C)nc(Cl)c1NC1=NCCN1`, the Potency result is “inactive”. Consider `NC12CC3CC(CC(C3)C1)C2`, for which the Potency entry is “inactive”.

As for `Cc1cnc(C(=O)NCCc2ccc(S(=O)(=O)NC(=O)NC3CCCCC3)cc2)cn1`, the Potency entry was “inactive”. As for `NCCc1cnc[nH]1`, the Potency entry was “inactive”.

With `Clc1ccccc1C(c1ccccc1)(c1ccccc1)n1ccnc1`, the Potency is 25.1 µM (active). In the case of `CC1COc2c(N3CCN(C)CC3)c(F)cc3c(=O)c(C(=O)O)cn1c23` (configuration not stated) it was “inactive”. Regarding `COc1cc2nc(N3CCN(C(=O)C4COc5ccccc5O4)CC3)nc(N)c2cc1OC` (configuration not stated), the Potency result is “inactive”.

Take `CC12CC3CC(C)(C1)CC(N)(C3)C2`: the Potency result was “inactive”. For `Cc1ccccc1N1C(=O)c2cc(S(N)(=O)=O)c(Cl)cc2NC1C` (configuration not stated), the Potency entry is “inactive”.

As to `NCCCCCC(=O)O`, the Potency entry is “inactive”. On to `COc1ccccc1OCC(O)CN1CCN(CC(=O)Nc2c(C)cccc2C)CC1` (configuration not stated), for which the Potency result is “inactive”. As for `CCN1CCCC1CNC(=O)c1cc(S(=O)(=O)CC)c(N)cc1OC` (configuration not stated), the Potency result is “inactive”. As for `CC(C(=O)O)c1cccc(C(=O)c2ccccc2)c1` (configuration not stated), the Potency result was “inactive”. In the case of `CCC1(C)CC(=O)NC1=O` (configuration not stated) it was “inactive”. In the case of `O=C(C1CCCCC1)N1CC(=O)N2CCc3ccccc3C2C1` (configuration not stated) it was “inactive”; in that of `Fc1ccc([C@@H]2CCNC[C@H]2COc2ccc3c(c2)OCO3)cc1`, 35.5 µM (active); in that of `CN1C2CCC1CC(OC(=O)C(CO)c1ccccc1)C2` (configuration not stated), “inactive”. Turning to `Clc1ccc2nsnc2c1NC1=NCCN1`, the Potency entry is “inactive”.

`NC(=O)NO`: the Potency entry was “inactive”. As for `COc1ccc(C2CNC(=O)C2)cc1OC1CCCC1` (configuration not stated), the entry is “inactive”; as for `NC(CO)C(=O)NNCc1ccc(O)c(O)c1O` (configuration not stated), “inactive”.

Regarding `CS(=O)(=O)Nc1ccc([N+](=O)[O-])cc1Oc1ccccc1`, the Potency result is “inactive”. In the case of `CCc1cccc2c3c([nH]c12)C(CC)(CC(=O)O)OCC3` (configuration not stated) it was “inactive”; in that of `Nc1nc2c(ncn2COC(CO)CO)c(=O)[nH]1`, “inactive”.
